# Reference: PubChem BioAssay AID1626 (SRMLSC, 2009)
# In all, about 220,000 compounds went through this assay and about 2,000 (0.91%) were called active. Not shown: some 2% with an inconclusive outcome. The list is a sample of the results. Entries with a potency or affinity are not part of this list. Values without a mark were called inactive. No stated cut-off is given here; in the data, inconclusive means inhibition above about 80% without an active follow-up result; inactive means below that; test concentration not stated here.
# Assay: M. tuberculosis H37Rv growth inhibitors, H37Rv strain (AID 1626);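 further: bacteria incubated seven days before Alamar blue readout; 0% = bacteria only wells and 100% = bacteria with antibiotic wells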
# Details: active compounds read high, concentration not given here
row,SMILES,inhibition [%]
1,Cc1ccccc1NC(=O)Cc1nnc(SCc2ccc(Cl)c(Cl)c2)n1C,-3.35
2,COc1cccc(C(=O)NNC(=S)NC2CCCCC2)c1,4.93
3,CCCn1c(SCC(=O)Nc2ccccc2C(=O)OC)nc2c1c(=O)n(C)c(=O)n2C,0.72
4,O=C(CCl)NCc1c(Cl)cccc1-n1cccc1,-3.53
5,COCCOC(=O)c1c(NC(=O)CN2c3ccccc3CC2C)sc(C(N)=O)c1C (configuration not stated),6.79
6,O=C(COC(=O)c1cccc(Cl)c1Cl)NCCN1C(=O)CSC1=O,-1.16
7,O=S(=O)(c1cc(Cl)ccc1Br)N1CCCCC1,3.97
8,CCOC(=O)N1CCC(Nc2nc3ccccc3n3cnnc23)CC1,4.5
9,Cc1ccc(-c2csc(NC(=O)C[n+]3cc(-c4ccccc4)n4c3CCC4)n2)cc1,75.7
10,O=C(C[n+]1cc(-c2ccccc2)n2c1CCC2)Nc1nc(-c2ccccc2)cs1,77.8
11,Cc1ccc(NC(=O)C[n+]2cc(-c3ccc(C)cc3)n3c2CCC3)cc1,0.55
12,Cc1ccc(-c2c[n+](CC(=O)Nc3c(C)cccc3C)c3n2CCC3)cc1,-1.5
13,CC(C)(CO)NCc1ccc(Br)cc1,1.99
14,C/C(=N/NC(=O)CN1CCN(Cc2ccccc2Cl)CC1)c1ccco1,-5.99
15,CNC(=O)COC(=O)/C=C/c1ccco1,-4.68
16,COC(=O)C1CC(=O)N(Cc2ccccc2)C1 (configuration not stated),-1.62
17,COc1ccc(C2C(C(=O)OCC(=O)NC(C)(C)C)CCC(=O)N2c2ccc(C)cc2)cc1OC (configuration not stated),70.3
18,CCOC(=O)c1c(NC(=O)C(=O)N/N=C/c2ccc(OCC)cc2)sc2c1CCCCC2,2.16
19,O=C(Cc1sc(-c2ccccc2Cl)nc1-c1ccccc1)Nc1ccc(F)cc1,-0.94
20,CC(C)CCN1C(=O)c2ccc(C(=O)NCc3ccco3)cc2C1=O,4.17
21,COc1cc(C2NCCc3c2[nH]c2ccccc32)ccc1OC(C)C (configuration not stated),1.05

row,SMILES,inhibition [%]
1,COc1ccc(C2NCCc3c2[nH]c2ccccc32)cc1CN1CCc2cc(OC)c(OC)cc2C1C (configuration not stated),4.52
2,Cc1ccc(N(CC(=O)NCCSc2nc3ccccc3s2)S(=O)(=O)c2ccccc2)c(C)c1,9.8
3,COC(=O)c1ccc(/C=C(\C#N)c2nc3ccccc3s2)cc1,3.69
4,CNC(=O)Nc1cccc2cccnc12,-8.8
5,Cc1ccc(S(=O)(=O)Nc2cccc3cccnc23)cc1,-2.94
6,CN(CCc1ccccn1)C(=S)Nc1ccc(Cl)c(Cl)c1,3.62
7,COc1ccc(NS(=O)(=O)c2cnc[nH]2)cc1,5.45
8,Cc1[nH]n(-c2ccccc2)c(=O)c1C(=O)c1ccccc1,-0.23
9,Cc1[nH]n(-c2ccccc2)c(=O)c1C(=O)c1ccc(Cl)cc1,-3.87
10,CCn1c(=O)c(=O)[nH]c2cc(C(=O)N3CCN(c4ccccc4F)CC3)ccc21,7.44
11,Nc1ccc(C(=O)OCC(=O)N2c3ccccc3Sc3ccccc32)cc1[N+](=O)[O-],-1.19
12,Cc1cccc(C)c1N=Cc1c(O)n(-c2nccs2)c(=O)c2ccccc12,2.79
13,Cc1ccc(N=Cc2c(O)n(-c3nccs3)c(=O)c3ccccc23)cc1,-4.95
14,Cc1cc(C(=O)N/N=C/c2ccc(-c3ccc(C)c(Cl)c3)o2)n[nH]1,56.6
15,Clc1ccc(Cl)c(-c2ccc(/C=N/c3ncn[nH]3)o2)c1,6.69
16,CSc1ccc(CN(C)Cc2nc3cc(C(F)(F)F)ccc3c(=O)[nH]2)cc1,91.3
17,COc1cccc(CN(C)Cc2nc3cc(C(F)(F)F)ccc3c(=O)[nH]2)c1,4.79
18,CC(C)C(=O)NNC(=O)c1c(O)c2ccccc2[nH]c1=O,-10.7
19,Cc1cc(C)n(-c2ncc3c(n2)N(CCO)CCOC3=O)n1,10.4
20,CN(C)c1ccc(/C=C/C(=O)c2cccnc2)cc1,3.22
21,N#Cc1ccc(/C=C/C(=O)O)cc1,-0.8

row,SMILES,inhibition [%]
1,O=C(/C=C/c1ccc([N+](=O)[O-])cc1)c1cccnc1,11.1
2,CCN(CC)c1ccc(/C=C/C(=O)c2cccnc2)cc1,16.5
3,O=C(/C=C/c1ccccc1)c1ccccc1,10.5
4,O=C(/C=C/c1ccccc1Cl)c1cccnc1,-7.55
5,O=C(/C=C/c1cccc(O)c1)c1cccnc1,53.2
6,O=C(/C=C/c1cccnc1)c1ccc(O)cc1,-0.25
7,CC(C)(C)CC(C)(C)NC(=S)NC1CCN(Cc2ccccc2)CC1,-15.9
8,Cc1ccc(NC(=S)Nc2cccc(-c3n[nH]c(=S)o3)c2)cc1,10.2
9,O=C(COC(=O)/C=C/c1ccc(Cl)cc1)NCCC1=CCCCC1,-4.53
10,Cc1cccc(C(=O)NCC2CCCO2)c1 (configuration not stated),-2.3
11,Cc1ccc(CNC(=O)C(=O)NCC2OCCN2S(=O)(=O)c2cccs2)cc1 (configuration not stated),-2.36
12,CCOC(=O)c1c[nH]n(-c2ccc(C)cc2)c1=O,-7.4
13,Cc1onc(-c2ccccc2Cl)c1C(=O)Nc1ncn[nH]1,6.99
14,CCOC(=O)C1CCCN(Cc2cc(Br)c(OC)cc2OC)C1 (configuration not stated),1.19
15,Cc1cc(C(=O)N(CCC#N)Cc2cccs2)no1,-6.57
16,CCOc1ccc(C(C)NC(=O)C2CCC2)cc1 (configuration not stated),1.59
17,COCc1nnc(SCC(=O)NCc2ccccc2)n1-c1ccccc1,-6.68
18,COc1ccccc1NC(=O)C1=C(C)NC2=C(C(=O)CCC2)C1c1ccc2c(c1)OCO2 (configuration not stated),-0.94
19,O=C(/C=C/c1ccc(Cl)c([N+](=O)[O-])c1)Nc1cccnc1,-11.5
20,O=C(/C=C/c1ccc(Cl)c([N+](=O)[O-])c1)NCc1cccnc1,2.22
